Drawing on PubChem BioAssay (NCI), this text covers growth for 16 compounds.

Some test systems named below: SK-MEL-2 melanoma; EKVX NSCLC; SN12C renal; UO-31 renal; TK-10 renal; CAKI-1 renal; A498 renal; CCRF-CEM leukemia; MOLT-4 leukemia; ACHN renal.
What all share (assay): NCI-60 one-dose screen, 48 h (100 = growth as untreated, 0 = no growth, -100 = all killed)
What all share (details): 10 µM unless noted

Compounds without any hit were thinned out: in the full panel of roughly 83,000, 20% have a hit.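 Negative percent growth values reflect cell death: -40 means 40% of the cells present at the start died, and -100 means all died.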 Unmarked numbers belong to inactive results. The source made the active and inactive calls. How the source made its calls: active means growth percent below 10; inactive means the rest.

For the compound `c1ccc(-c2nnc(-c3ccccn3)s2)nc1`, the growth is 104% in the experiment on SK-MEL-2 melanoma; 79.6% in the experiment with EKVX NSCLC; 114% in the experiment on SN12C renal; 76.3% with UO-31 renal; 123% with TK-10 renal; 50.1% in the experiment on CAKI-1 renal. The growth with A498 renal was 117%; in the experiment with CCRF-CEM leukemia it was 80.8%; with MOLT-4 leukemia, 109%.
Take `COc1cc(/C=C/C(=O)c2c(C)nc3ccccc3c2C)ccc1OCCCCOc1cc2c(cc1OC)C(=O)N1CCC[C@H]1C=N2`: the growth is -100% (active) with SK-MEL-2 melanoma; -26% (active) in the experiment on EKVX NSCLC; -29.6% (active) with SN12C renal; -48.4% (active) in the experiment on TK-10 renal; -80.7% (active) in the experiment on ACHN renal; -34.5% (active) in the experiment on CAKI-1 renal. Moreover, the growth in the experiment with A498 renal is -84.5% (active); with CCRF-CEM leukemia it was -36.8% (active); in the experiment with MOLT-4 leukemia it was -44.7% (active).
As for `Cc1cc(C(C)(C)C)ccc1S`, the growth with SK-MEL-2 melanoma is 93.4%; in the experiment with EKVX NSCLC, 123%; with SN12C renal, 100%; in the experiment with UO-31 renal, 90.3%; with TK-10 renal, 107%; in the experiment on CAKI-1 renal, 93.1%. In addition, the growth in the experiment on A498 renal was 92.8%; in the experiment on CCRF-CEM leukemia, 96%; in the experiment on MOLT-4 leukemia it was 81.3%.
As to `N#C/C(=C1C=C/C(=N/O)C(Cl)=C/1)c1ccc(Cl)cc1`, the growth in the experiment with SK-MEL-2 melanoma was 95.1%; in the experiment on EKVX NSCLC, 93.6%; in the experiment with SN12C renal it was 66.6%; with TK-10 renal it was 51.2%; with ACHN renal, 67.3%; in the experiment with CAKI-1 renal it was 34%. Also, the growth was 88.1% in the experiment on A498 renal, 7.1% (active) in the experiment with CCRF-CEM leukemia and 65.9% with MOLT-4 leukemia.
With `Cc1ccc(S(=O)(=O)C2=C3C(=C(c4ccccc4)c4ccccc43)CN(S(=O)(=O)c3ccc(C)cc3)C2)cc1`, the growth was 36.8% in the experiment on SK-MEL-2 melanoma; 77.9% with EKVX NSCLC; 55.3% with SN12C renal; 32.3% in the experiment with UO-31 renal; 43.3% with ACHN renal; 87.5% in the experiment on A498 renal. The growth was -7.65% (active) in the experiment on CCRF-CEM leukemia and -6.7% (active) with MOLT-4 leukemia.
Regarding `CC(C)(C)n1cc(-c2ccnc(NCCNS(=O)(=O)c3ccc(C(F)(F)F)cc3)c2)c(-c2cccc(O)c2)n1`, the growth is 66.5% with SK-MEL-2 melanoma; 52.2% in the experiment with EKVX NSCLC; 52.8% with SN12C renal; 98.7% with TK-10 renal; 57.1% in the experiment with ACHN renal; 65.9% in the experiment on CAKI-1 renal. Moreover, the growth in the experiment on A498 renal was 55.1%; with CCRF-CEM leukemia, 46.1%; in the experiment on MOLT-4 leukemia it was 28.9%.
Consider `Fc1ccc(CNCCNc2ncnc3c2cnn3-c2ccccc2)cc1`, for which the growth was 113% in the experiment with SK-MEL-2 melanoma; 89.2% in the experiment on SN12C renal; 62.1% in the experiment with UO-31 renal; 102% with TK-10 renal; 100% in the experiment on ACHN renal; 87.2% in the experiment on CAKI-1 renal. Besides, the growth in the experiment with A498 renal was 77.1%; with CCRF-CEM leukemia, 86.9%; in the experiment with MOLT-4 leukemia, 89.1%.
As to `O=C(/C=C/c1c[nH]c2ccccc12)c1ccc(O)c(CN2CCN(c3ccc(F)cc3)CC2)c1`, the growth with SK-MEL-2 melanoma was 105%; in the experiment on SN12C renal, 93.4%; with UO-31 renal, 59.4%; in the experiment with TK-10 renal, 116%; in the experiment with ACHN renal it was 92.1%; in the experiment with CAKI-1 renal it was 95.4%. The growth is 98.5% in the experiment on A498 renal, 93.2% in the experiment on CCRF-CEM leukemia and 99.4% in the experiment with MOLT-4 leukemia.
On to `COc1ccc(C(=O)n2nc(/C=C/c3ccc(O)c(OC)c3)cc2/C=C/c2ccc(O)c(OC)c2)cc1`, for which the growth was -34.1% (active) in the experiment on SK-MEL-2 melanoma; 12.8% in the experiment on SN12C renal; -1.75% (active) in the experiment with UO-31 renal; 24.7% with TK-10 renal; 7.64% (active) in the experiment with ACHN renal; 20.4% in the experiment with CAKI-1 renal. Also, the growth with A498 renal was -14.8% (active); with CCRF-CEM leukemia, -11.6% (active); in the experiment on MOLT-4 leukemia, -18.4% (active).
On to `COc1ccc2[nH]c(C(=O)OCc3ccc4c(Cl)cc(Cl)c(O)c4n3)cc2c1`, for which the growth with SK-MEL-2 melanoma was -11.4% (active); in the experiment on SN12C renal it was -75.6% (active); with UO-31 renal, -100% (active); with TK-10 renal, -98.1% (active); in the experiment with ACHN renal, -99.8% (active); with CAKI-1 renal, -99.5% (active). Besides, the growth in the experiment with A498 renal is 10.5%; in the experiment with CCRF-CEM leukemia, -9.99% (active); in the experiment with MOLT-4 leukemia, -18.5% (active).
For the compound `COc1cc(-c2nn(-c3cccc(NC(=O)Nc4ccc(Cl)c(Cl)c4)c3)cc2-c2ccncc2)ccc1Cl`, the growth was -44.2% (active) with SK-MEL-2 melanoma; 10.6% in the experiment on SN12C renal; 15.9% in the experiment on UO-31 renal; 10.9% in the experiment on TK-10 renal; 11.5% in the experiment on ACHN renal; 16.8% in the experiment on CAKI-1 renal. Further, the figures for the growth with A498 renal, with CCRF-CEM leukemia and in the experiment on MOLT-4 leukemia were -6.82% (active), -7.9% (active) and -11.1% (active), respectively.
For the compound `COc1ccc(CNCCCN2C(=O)c3ccc4c5c(ccc(c35)C2=O)C(=O)N(CCCNCCCCNCCCN)C4=O)c(OC)c1OC`, the growth in the experiment on SK-MEL-2 melanoma is -36.5% (active); in the experiment with EKVX NSCLC it was 48.7%; in the experiment with SN12C renal, -54.6% (active); in the experiment on TK-10 renal, 25.7%; in the experiment on CAKI-1 renal, 56.1%; in the experiment on A498 renal, 80%. The figures for the growth with CCRF-CEM leukemia and with MOLT-4 leukemia were 16.5% and 14.4%, respectively.
`COc1cc(C2CC(c3ccc4c(c3)OCO4)=NN2C(C)=O)cc(OC)c1OC` (centres undefined): the growth in the experiment with SK-MEL-2 melanoma is 28.5%; with EKVX NSCLC it was 38.7%; in the experiment with SN12C renal it was 46.3%; in the experiment on TK-10 renal, 38.2%; in the experiment on CAKI-1 renal, 2.4% (active); with A498 renal it was 28.8%. In addition, the values for the growth in the experiment with CCRF-CEM leukemia and with MOLT-4 leukemia were 16% and 36%, respectively.
Consider `O=C(Nc1cccc(-n2cc(-c3ccncc3)c(-c3ccc(Cl)c(O)c3)n2)c1)c1ccc(N2CCOCC2)c(C(F)(F)F)c1`, for which the growth in the experiment with SK-MEL-2 melanoma is 17.6%; with SN12C renal, 73.9%; in the experiment with UO-31 renal, 36.9%; in the experiment with TK-10 renal, 119%; in the experiment with ACHN renal it was 36.6%; with CAKI-1 renal it was 81.2%. Besides, the growth in the experiment with A498 renal is 101%; in the experiment on CCRF-CEM leukemia, 27.9%; in the experiment with MOLT-4 leukemia, 29.1%.
Regarding `COc1cc(NCCCCCN)c2ncccc2c1`, the growth in the experiment on SK-MEL-2 melanoma is 126%; in the experiment on EKVX NSCLC it was 113%; with UO-31 renal, 86.9%; in the experiment on TK-10 renal it was 119%; in the experiment with CAKI-1 renal, 96.7%; with A498 renal it was 116%. Besides, the growth in the experiment on CCRF-CEM leukemia is -24% (active); with MOLT-4 leukemia it was 88.3%.
On to `N#Cc1ccc(N2Cc3ccccc3OC3=C2C(=O)c2c(O)ccc(O)c2C3=O)cc1`, for which the growth in the experiment with SK-MEL-2 melanoma is -24% (active); in the experiment on SN12C renal, -32.9% (active); with UO-31 renal it was -80.5% (active); in the experiment on TK-10 renal, -84.4% (active); in the experiment with ACHN renal it was -59.9% (active); with CAKI-1 renal, 2.96% (active). The growth in the experiment on A498 renal is 93.4%; with CCRF-CEM leukemia, -8.98% (active).
